# Measurements reported in PubChem BioAssay AID1847 (The Scripps Research Institute Molecular Screening Center, 2009).
# Values joined by “and” are separate entries in the source; they are usually repeats but may differ in a detail not shown here. Equal values may be shown once. The campaign covered roughly 2,300 compounds. About 1,100 (48%) were called active. So high a share suggests a set chosen from earlier hits. The list is a sample of the results. Unmarked numbers belong to inactive results.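 The calls were made as follows: active = inhibition above the mean inhibition of all tested sample wells plus 3 SD (cut at about 10% in these data); inactive = the rest.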
# Biological target: Luciferin 4-monooxygenase (Photinus pyralis) (UniProt P08659)
# Assay: firefly luciferase inhibitors, HSP90 counter-screen, confirmation, artefact control for HSP90 inhibitor project, biochemical, luminescence, triplicate (AID 1847);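 also: 0% = DMSO with luciferase and 100% = wells lacking luciferase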
# Conditions: purified native firefly luciferase, at 5.9 µM, hits give high values
# Sequence of Luciferin 4-monooxygenase (Photinus pyralis) (P08659 whole entry, looked up): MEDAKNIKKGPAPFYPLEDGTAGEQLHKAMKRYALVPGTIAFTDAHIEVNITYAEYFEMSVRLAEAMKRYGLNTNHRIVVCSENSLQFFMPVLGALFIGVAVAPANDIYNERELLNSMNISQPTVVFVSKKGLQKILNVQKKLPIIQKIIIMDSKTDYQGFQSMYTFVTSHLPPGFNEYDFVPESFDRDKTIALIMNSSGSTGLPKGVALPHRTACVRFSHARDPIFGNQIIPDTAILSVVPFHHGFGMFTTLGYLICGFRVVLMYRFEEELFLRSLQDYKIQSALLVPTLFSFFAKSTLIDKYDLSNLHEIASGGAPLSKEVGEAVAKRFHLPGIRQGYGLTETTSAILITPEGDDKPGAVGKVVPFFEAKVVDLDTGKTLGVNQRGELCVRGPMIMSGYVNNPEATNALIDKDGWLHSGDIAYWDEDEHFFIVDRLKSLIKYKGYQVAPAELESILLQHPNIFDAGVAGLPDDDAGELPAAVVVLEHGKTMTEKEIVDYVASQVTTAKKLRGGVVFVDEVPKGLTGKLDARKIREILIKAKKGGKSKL
row,Compound,inhibition
1,CCCS(=O)(=O)N1CCCC(C(=O)NCCN2CCCCC2C)C1 (stereo not given),-4.93%
2,COCc1cc(=O)[nH]c2cc(NC(=O)C(F)(F)F)c(C)cc12,-7%
3,O=C1CCC([N+](=O)[O-])C(c2ccccc2Br)N1 (stereo not given),-7.7%
4,CCOC(=O)C1=C(c2ccc(OC)cc2)C(=O)c2ccccc2C1=O,-5.23%
5,O=C(Cn1c[n+](CC(=O)c2ccc([N+](=O)[O-])cc2)cn1)c1ccc([N+](=O)[O-])cc1,-6.5% and -8.93%
6,Cc1nc(NC(=O)c2cccc(Cl)c2)sc1-c1csc(Nc2cccc(Cl)c2)n1,-10.7%
7,Clc1cccc(N=C2NN=C(c3ccc4c(c3)OCCO4)CS2)c1,36.7% (active)
8,CCOC(=O)CNC(=O)c1nn(-c2cccc(OC)c2)c(=O)c2ccccc12,-3.73%
9,Clc1ccc(-c2cc(-c3ccccn3)on2)c(Cl)c1,81.9% (active)
10,CC(C)c1nc2ccc(C(=O)O)cc2[nH]1,31.5% (active)
11,c1ccc(-c2noc(-c3cccs3)n2)nc1,27.4% (active)
12,CCCOc1ccc(C(=O)NCCc2ccccc2)cc1,44% (active)
13,N#C/C=C\Oc1ccc(Cl)cc1N,-7.1%
14,C/C(=N\NC(=S)NC1CCCCC1)c1ccc(C)o1,-11.1%
15,CC(C)Nc1ccc(-n2nc3ccccc3[n+]2[O-])cc1,44% (active)
16,CN(c1ccc2nc3ccccc3c(=O)n2n1)C1CCCCC1,87.3% (active)
17,CC(OC(=O)c1ccc2noc(-c3ccccc3)c2c1)C(N)=O (stereo not given),-3.9%
18,Cc1cccc(NC(=O)/C=C/c2ccc3c(c2)OCO3)n1,30.9% (active)
19,CCOc1ccc(OCc2ccc(C(=O)N(C)c3ccccc3)o2)cc1,-13.3%
20,COc1ccc(-n2nnnc2-c2nc3ccccc3s2)cc1,52.3% (active)
21,Cc1ccc(-c2cn3cc(C)ccc3n2)cc1,87.3% (active)
22,CCCCCc1ccc(-c2ccc(C(=O)O)cc2)nc1,57.8% (active)
23,COc1ccc(Cl)cc1NC(=O)Cn1nc(-c2ccc(C)cc2)n(C)c1=S,-10.3%
24,O=C(Nc1ccc2c(c1)OCCO2)C1CCCN(c2ncccn2)C1 (stereo not given),20.5% (active)

row,Compound,inhibition
1,COc1ccc(-c2cn3ccc(C)cc3n2)cc1,69.7% (active)
2,CC(C)(C)OC(=O)c1c(N)n(CCCN2CCCC2=O)c2nc3ccccc3nc12,-7.33%
3,O=C(CSC(=S)N1CCOCC1)c1ccccc1,34.5% (active)
4,C=CCN1CCN(C(=O)CCCc2ccccc2)CC1,37.2% (active)
5,O=C(CN1C(=O)c2ccccc2S1(=O)=O)N1CCc2ccccc21,-9.57%
6,COC(=O)C1[C@H]2SC(C)(C)C(C(=O)OC)N2C(=O)N1Cc1nc2ccccc2s1 (stereo not given in full),-10.3%
7,c1ccc(-c2ccc3c(c2)NC(C2Nc4cc(-c5ccccc5)ccc4O2)O3)cc1 (stereo not given),-6.37%
8,COc1ccc(C(=O)/C=C/Nc2ccccn2)cc1,90.9% (active)
9,Cc1cccc(CCNC(=O)Cn2ncc3c([nH]c4ccc(C)cc43)c2=O)c1,-0.53%
10,COc1ccc(Nc2ncnc3ccc(Br)cc23)c(OC)c1,55.5% (active)
11,Cc1ccc(-n2c(SCC(=O)Nc3ncc(Cl)cc3Cl)nc3ccccc32)cc1,-5.93%
12,COc1ccc(CNC(=O)/C(C#N)=C/c2cccc(OC)c2OC)cc1,-0.6%
13,O=C(O)c1ccc(N=NN2CCOCC2)cc1,-12.9%
14,COC(=O)c1sc(NC(=O)c2ccc(OC)cc2OC)nc1C,56.6% (active)
15,Oc1c(C=Nc2cccc3nsnc23)ccc2ccccc12,-18.8%
16,COc1cc(C(=O)NN(CCC#N)C2=NS(=O)(=O)c3ccccc32)cc(OC)c1OC,-6.77%
17,CCCCOCCCNC(=O)c1ccccc1OCC,-6.47%
18,CCCCC(=O)Nc1nc(C)c(-c2csc(Nc3ccc(Cl)cc3)n2)s1,-9.5%
19,Cc1ccc(Nc2nc(-c3sc(NC(=O)c4ccccc4)nc3C)cs2)cc1,-23.6%
20,Cc1cnc(NC(=O)c2ccccn2)s1,15.6% (active)
21,Cc1ccc(C(=O)CSc2ccccc2C(=O)O)cc1,-0.87%
22,CN(CCO)c1ccc(/C=N/Nc2nncc3ccccc23)cc1,84.2% (active)
23,Cc1cccc(C(=O)OC(C)CN2CCN(C)CC2)c1 (stereo not given),-7.93%
24,COc1cc(CNC2CCCCC2)c(Br)cc1OC1CCCC1,1%

row,Compound,inhibition
1,O=C(Nc1ccccc1C(=O)O)c1ccc(N2C(=O)C3CC=CCC3C2=O)cc1 (stereo not given),-15.7%
2,CSCCC(C(=O)NC1=NCCS1)N1C(=O)c2ccccc2C1=O (stereo not given),-8.47%
3,O=c1oc(/C=C/c2ccccc2)nc2ccccc12,-16.5%
4,CCOc1ccc(N/C=C/C(=O)c2ccccc2)cc1,62.8% (active)
5,CCN(CCCNC(=O)c1ccc2c(c1)NC(=O)CN2C)c1cccc(C)c1,-5.03%
6,COc1cccc2c(C)c(C(=O)O)[nH]c12,30.6% (active)
7,Cc1nc2cc(NC(=O)Nc3cccc(F)c3)ccc2n1C,21.4% (active)
8,O=C(Nc1ccccc1)c1ccc2c(c1)OCCCO2,32.8% (active)
9,c1c2c(cc3sc(N4CCCCC4)nc13)OCCO2,80% (active)
10,Cc1nn(CC(=O)Nc2ccc(F)cc2)c(=O)c2ccccc12,-7.73%
11,COC(=O)c1sc(NC(=O)c2csc3c2CCCC3)nc1C,-24.8%
12,Cc1ccc(C(=O)COC(=O)c2cccc(N3C(=O)c4c(C)nc5ccccc5c4C3=O)c2)cc1C,-20.1%
13,CCOc1ccc(-c2nnc(-c3ccco3)o2)cc1,56.9% (active)
14,CCOC(=O)c1nc(C)n(-c2ccc(Cl)cc2Cl)n1,-5.2%
15,CCN(CC)CCn1c(N)c(S(=O)(=O)c2ccccc2)c2nc3ccccc3nc21,-7.93%
16,O=[N+]([O-])/C=C/c1ccc2c(ccn2Cc2ccccc2)c1,5.87%
17,Cc1nnc(SCC(=O)N2c3ccccc3C(C)(c3ccc(Cl)cc3)CC2(C)C)s1 (stereo not given),-1.27%
18,Cc1sc2nc(CSCC(=O)Nc3c(Cl)cccc3Cl)[nH]c(=O)c2c1C,-10.5%
19,CCc1ccc(Nc2ncc3c(n2)CC(c2ccco2)CC3=O)cc1 (stereo not given),-15%
20,O=C(Nc1cccnc1)c1noc2c1CCCCC2,38.6% (active)
21,Cc1nc2ccc(C(=O)O)cc2[nH]1,4.87%
22,CCOc1ccc(OCc2cccc(C(=O)N(CC)CC)c2)cc1,22.5% (active)
